# Bioassay records: PubChem, National Center for Advancing Translational Sciences (NCATS)
# HCV inh: HCV inhibition. Huh7.5.1 HCVcc-Cre infection, luciferase reporter, 44 h. Potency, µM (series often up to 41.8 µM), for the others: at the top dose activity change, negative = inhibition, usual class: inhibitors. 340,000 tested, 3.4% active. AID 651820; note: % is set by controls: 0 for no effect and ±100 for the full control effect
#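 Cells seeded at 1,000/well and cultured 4 h, then compounds added followed by HCVcc-Cre virus (~0.5 moi). After 44 h further culture, luciferase substrate was added, plates held 15 min at room temperature, and luminescence read for 15 sec.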
# AMA1-RON2 inh: disrupts binding of P. falciparum AMA1 to RON2. AlphaScreen AMA1-biotinylated RON2 peptide binding. Potency, µM (top dose mostly 58.2 µM), for the others: at the highest dose activity change, negative = inhibition, usual class: inhibitors. 360,000 tested, 0.2% active. AID 720542;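 note: 0% = vehicle wells and -100% = peptide control; nearly all actives have a fitted effect of over 45% in size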
#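 AMA1 (3D7) with his tag at 25 nM final met compounds first, then biotinylated RON2 peptide at 25 nM; detection used donor plus acceptor beads, 10 µg/mL apiece, read by AlphaScreen after 30 min at room temperature.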
# Pf growth 48h: inhibits P. falciparum growth in the first generation, 48 h; AID 504832; Potency, µM (titrated, usually from 28.7 µM), for the others: at the top dose activity change, negative = inhibition, most hits filed as inhibitors; 310,000 tested, 5.9% active; P. falciparum luciferase growth in erythrocytes, 48 h; note: % is set by controls: 0 for no effect and ±100 for the full control effect
#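 A one-generation exposure of luciferase-tagged malaria parasites in RPMI 1640/Albumax erythrocyte culture, 37 C and 5% CO2. Inhibition is inferred from decreased luminescence after adding detection reagent.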
# SARS PLpro yeast: blocks SARS-CoV papain-like protease in a yeast assay. S. cerevisiae expressing SARS-CoV PLpro, growth rescue. Potency, µM (doses to about 32.9 µM), without a hit: at the top dose activity, positive = growth rescue, hits mostly activators. 330,000 tested, 0.19% active. AID 485353; calls by dose curve; note: 0% is about no effect; nearly all actives have a fitted effect of over 55% in size
# NS1 inh: influenza NS1 inhibition | Potency, µM (titrated, usually from 46.1 µM), inactives show at the highest dose activity, positive = more growth | 270,000 tested, 0.4% active; calls by dose curve; note: actives are rising curves; nearly all actives have a fitted effect of over 50% in size
#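 S. cerevisiae expressing influenza A NS1, grown in glucose, washed, then diluted 1:100 into pH 6.0 -URA galactose medium with 23 nl compound. Growth recovery read as OD600; NS1-free strain serves as control.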
# Pf growth 96h: P. falciparum growth inhibition at 96 hour, primary screen for plastid delayed-death inhibitors | Potency, µM (highest dose often 28.7 µM), for the others: top-dose activity change, negative = inhibition, actives largely listed as inhibitors | P. falciparum luciferase reporter growth, 96 h | 320,000 tested, 6.9% active; note: % is set by controls: 0 for no effect and ±100 for the full control effect
#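 96 h incubation, 37 C, 5% CO2, of luciferase-reporter P. falciparum-infected RBCs (2% hematocrit, 0.05% parasitemia final) with test compounds; endpoint luminescence.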
# * = called active by the depositor; ? = inconclusive; · = not tested or not shown; [ ] = dose if it differs, or a comment. Sampled rows, rich in hits. Any-hit rate of the full collection: about 12%. Unless noted, calls come from the whole dose curve; as a rule, active = well fitted curve in the direction sought with a large enough effect; inconclusive = small, poorly fitted or top-dose-only effect, or another doubt; inactive = no such curve, though single readings can be large; an effect the other way counts as inactive or inconclusive. Potency is the fitted concentration of half-maximal effect.
SMILES,HCV inh,AMA1-RON2 inh,Pf growth 48h,SARS PLpro yeast,NS1 inh,Pf growth 96h
c1ccc(-c2c[n+]3c(n2-c2ccccc2)SCC3)cc1,-13.0%,22.9%,1.65µM*,-0.1%,3.3%,0.415µM*
COc1ccc(NC(=O)NCC(C)CSc2ccc(C)cc2)c(OC)c1 (stereo unspecified),?,-1.3%,-32.2%,-0.4%,-1.7%,?
CC=Cc1cc(OC)c2c(c1)C(C)C(c1ccc(O)c(OC)c1)O2 (stereo unspecified),?,-24.7%,·,·,·,·
CC1CCc2sc(C(=O)N/N=C/c3ccc(O)cc3)cc2C1 (stereo unspecified),?,-5.8%,-1.8%,-1.0%,-7.3%,44.5%
CC1(C)C(=O)Nc2ccccc2N1C(=O)COC(=O)COc1ccc(C#N)cc1,-1.0%,-8.6%,35.6%,-1.1%,5.7%,9.2%
CCOC(=O)Cn1nc(-c2ccccc2)nc1-c1ccccc1,3.3%,11.9%,43.3%,-3.4%,-8.9%,·
C=CCOc1ccc(CN(C)CC(O)COc2cccc3ccccc23)cc1 (stereo unspecified),31.6µM*,-21.3%,10.4µM*,-13.7%,-5.1%,?
